This is an account of results in the supplement of paper PMC10849652.

Common to all, as to test: log2 fold change, soluble protein after heating vs DMSO (PISA); higher = thermal stabilisation; K562 lysate, 10 uM; active = over 0.2 and 3.5 SD of the protein, either way, in both replicates (recomputed)
Compound in one assay: CS(=O)(=O)CCNCc1ccc(-c2ccc3ncnc(Nc4ccc(OCc5cccc(F)c5)c(Cl)c4)c3c2)o1 [lapatinib]
Summed up: (§1)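 The values are log-two fold changes in thermal stability compared with solvent controls and come from duplicates. They were obtained by TMTpro 16plex LC-MS/MS, with channel sums equalised, on the supernatant after 21,000xg for 90 min. That supernatant came from crude K562 extract at 1 mg/mL protein treated with 10 μM compound for 30 min, heated for 3 min across 48°C-58°C, pooled and brought to 0.5% NP-40 at 4°C.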

Compound in another assay: CS(=O)(=O)N1CCN(Cc2cc3nc(-c4cccc5[nH]ncc45)nc(N4CCOCC4)c3s2)CC1 [pictilisib]
Summed up:
as §1

Compound in another assay: C[C@@H](Oc1cc(-c2cnn(C3CCNCC3)c2)cnc1N)c1c(Cl)ccc(F)c1Cl [crizotinib]
Summed up: as §1

Compound in assay [1]: C[C@H](C1=CC=C(C=C1)C(=O)NC2=C3C=CNC3=NC=C2)N
Summed up: as §1

Compound in the next assay: C[C@H](Nc1ncnc2nc[nH]c12)c1cc2cccc(Cl)c2c(=O)n1-c1ccccc1 [duvelisib]
The method in brief:
as §1

Compound in another assay: Cc1cc(Nc2cc(CN3CCOCC3)c3nc(C)c(Cc4ccc(Cl)cc4F)n3n2)n[nH]1 [gandotinib]
Summed up: as §1

Compound in another assay: Cc1cc(Nc2cc(N3CCN(C)CC3)nc(Sc3ccc(NC(=O)C4CC4)cc3)n2)n[nH]1 [tozasertib]
Summed up: as §1

Compound in another assay: Cc1ccc(-n2nc(C(C)(C)C)cc2NC(=O)Nc2ccc(OCCN3CCOCC3)c3ccccc23)cc1 [doramapimod]
Summed up: as §1

Compound in a further assay: Cc1ccc(NC(=O)c2ccc(CN3CC[C@H](N(C)C)C3)c(C(F)(F)F)c2)cc1Nc1nccc(-c2cncnc2)n1 [bafetinib]
The method in brief:
as §1

Compound in assay [2]: Cc1cccc(CC(=O)N2CCc3c2ccc(-c2cn(C)c4ncnc(N)c24)c3F)n1
The method in brief: as §1

Compound in the next assay: Cc1cn(-c2cc(NC(=O)c3ccc(C)c(Nc4nccc(-c5cccnc5)n4)c3)cc(C(F)(F)F)c2)cn1 [nilotinib]
Summed up:
as §1

Compound in assay [3]: Cc1nc(Nc2n[nH]c3c2CN(C(=O)N[C@H](CN(C)C)c2ccccc2)C3(C)C)c2sccc2n1
The method in brief:
as §1

Compound in the next assay: Cc1nc(Nc2ncc(C(=O)Nc3c(C)cccc3Cl)s2)cc(N2CCN(CCO)CC2)n1 [dasatinib]
Summed up:
as §1

Compound in assay [4]: Cc1ncc(-c2ccnc(Nc3ccc(S(C)(=O)=O)cc3)n2)n1C(C)C
The method in brief: as §1

Compound in assay [5]: Cn1cc(-c2ccc3c(c2)CCN3C(=O)Cc2cccc(C(F)(F)F)c2)c2c(N)ncnc21
Summed up:
as §1

Compound in another assay: Cn1cc(CNCC2CCN(c3ncc(C(=O)NO)cn3)CC2)c2ccccc21 [quisinostat]
Summed up: as §1

Compound in a further assay: Cn1cncc1[C@@](N)(c1ccc(Cl)cc1)c1ccc2c(c1)c(-c1cccc(Cl)c1)cc(=O)n2C [tipifarnib]
Summed up: as §1

Compound in assay [6]: NC(=O)Nc1cc(-c2cccc(F)c2)sc1C(=O)N[C@H]1CCCNC1
The method in brief: as §1

Compound in assay [7]: NC(=O)c1cnc(N[C@@H]2CCCC[C@@H]2N)nc1Nc1cccc(-n2nccn2)c1
The method in brief:
as §1

Compound in assay [8]: NC1(c2ccc(-c3nc4ccn5c(=O)[nH]nc5c4cc3-c3ccccc3)cc2)CCC1
Summed up:
as §1

Targets with a hit are over-represented here; the source holds about 8,800 in all. About 0.5% of all pairs of compound and target were hits. Values without a mark were called inactive.

Sequence of UniProt P35249 (P35249 whole entry, looked up): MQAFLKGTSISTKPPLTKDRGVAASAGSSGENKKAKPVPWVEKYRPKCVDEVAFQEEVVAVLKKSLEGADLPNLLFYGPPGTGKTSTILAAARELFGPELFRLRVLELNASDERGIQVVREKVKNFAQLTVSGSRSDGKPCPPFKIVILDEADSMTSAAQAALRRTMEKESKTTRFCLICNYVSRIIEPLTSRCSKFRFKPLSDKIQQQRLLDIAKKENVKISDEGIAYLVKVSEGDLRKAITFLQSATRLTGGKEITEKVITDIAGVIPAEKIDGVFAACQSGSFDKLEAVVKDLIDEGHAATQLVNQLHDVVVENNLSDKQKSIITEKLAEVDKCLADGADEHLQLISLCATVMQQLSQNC
Sequence of UniProt Q9P0P0 (Q9P0P0 whole entry, looked up): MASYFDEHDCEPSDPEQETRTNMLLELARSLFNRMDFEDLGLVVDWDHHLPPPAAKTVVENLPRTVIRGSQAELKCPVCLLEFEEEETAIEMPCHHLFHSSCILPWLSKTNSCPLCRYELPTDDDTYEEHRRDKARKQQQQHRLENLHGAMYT
Sequence of UniProt P40938 (P40938 whole entry, looked up): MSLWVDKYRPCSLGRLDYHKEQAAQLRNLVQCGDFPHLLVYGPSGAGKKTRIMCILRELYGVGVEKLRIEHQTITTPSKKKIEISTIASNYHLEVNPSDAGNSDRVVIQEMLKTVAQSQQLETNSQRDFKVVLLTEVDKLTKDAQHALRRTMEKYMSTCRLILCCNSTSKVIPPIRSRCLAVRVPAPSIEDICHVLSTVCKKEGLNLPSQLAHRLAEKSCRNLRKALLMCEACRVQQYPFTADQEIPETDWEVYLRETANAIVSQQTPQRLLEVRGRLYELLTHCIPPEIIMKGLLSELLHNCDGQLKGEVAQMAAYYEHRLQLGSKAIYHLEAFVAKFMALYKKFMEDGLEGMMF
Sequence of UniProt P23443 (P23443 whole entry, looked up): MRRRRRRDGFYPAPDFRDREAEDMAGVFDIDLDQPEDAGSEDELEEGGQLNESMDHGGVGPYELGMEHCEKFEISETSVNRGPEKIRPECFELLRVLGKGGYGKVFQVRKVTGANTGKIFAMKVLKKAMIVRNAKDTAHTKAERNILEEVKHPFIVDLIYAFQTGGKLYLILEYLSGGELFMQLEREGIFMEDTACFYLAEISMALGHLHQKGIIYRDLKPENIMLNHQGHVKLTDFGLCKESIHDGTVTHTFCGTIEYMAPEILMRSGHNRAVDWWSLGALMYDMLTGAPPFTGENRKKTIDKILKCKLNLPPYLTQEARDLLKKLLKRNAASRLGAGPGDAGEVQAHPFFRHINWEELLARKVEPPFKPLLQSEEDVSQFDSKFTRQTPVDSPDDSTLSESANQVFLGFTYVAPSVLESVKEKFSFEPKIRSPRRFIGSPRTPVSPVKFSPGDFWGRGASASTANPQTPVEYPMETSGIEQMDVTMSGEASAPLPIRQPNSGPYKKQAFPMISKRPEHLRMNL
Sequence of UniProt O94762 (O94762 whole entry, looked up): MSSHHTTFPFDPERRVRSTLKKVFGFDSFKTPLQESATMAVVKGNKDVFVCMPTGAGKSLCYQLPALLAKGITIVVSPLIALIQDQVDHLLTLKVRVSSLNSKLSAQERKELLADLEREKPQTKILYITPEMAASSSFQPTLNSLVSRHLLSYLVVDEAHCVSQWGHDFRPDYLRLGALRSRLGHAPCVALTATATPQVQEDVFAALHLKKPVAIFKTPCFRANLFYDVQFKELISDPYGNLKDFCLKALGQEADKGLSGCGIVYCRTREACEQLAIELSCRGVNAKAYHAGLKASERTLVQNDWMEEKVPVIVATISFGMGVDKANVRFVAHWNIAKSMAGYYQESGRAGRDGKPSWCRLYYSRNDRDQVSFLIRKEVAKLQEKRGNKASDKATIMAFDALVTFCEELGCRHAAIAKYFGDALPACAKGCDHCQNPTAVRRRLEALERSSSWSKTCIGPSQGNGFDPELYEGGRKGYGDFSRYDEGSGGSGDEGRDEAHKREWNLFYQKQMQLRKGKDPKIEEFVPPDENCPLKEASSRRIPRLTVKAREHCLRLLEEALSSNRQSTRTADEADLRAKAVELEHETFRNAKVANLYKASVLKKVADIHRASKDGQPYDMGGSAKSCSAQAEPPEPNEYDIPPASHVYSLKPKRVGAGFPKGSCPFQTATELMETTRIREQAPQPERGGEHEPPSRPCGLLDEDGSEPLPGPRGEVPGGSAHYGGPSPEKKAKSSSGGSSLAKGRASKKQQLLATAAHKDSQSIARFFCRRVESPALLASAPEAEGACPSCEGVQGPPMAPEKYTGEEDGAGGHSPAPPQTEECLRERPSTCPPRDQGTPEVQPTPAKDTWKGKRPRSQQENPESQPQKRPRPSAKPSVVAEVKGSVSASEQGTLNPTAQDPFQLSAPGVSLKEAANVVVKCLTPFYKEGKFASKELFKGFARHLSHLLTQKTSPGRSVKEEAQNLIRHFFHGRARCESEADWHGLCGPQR
Sequence of UniProt O15027 (O15027 whole entry, looked up): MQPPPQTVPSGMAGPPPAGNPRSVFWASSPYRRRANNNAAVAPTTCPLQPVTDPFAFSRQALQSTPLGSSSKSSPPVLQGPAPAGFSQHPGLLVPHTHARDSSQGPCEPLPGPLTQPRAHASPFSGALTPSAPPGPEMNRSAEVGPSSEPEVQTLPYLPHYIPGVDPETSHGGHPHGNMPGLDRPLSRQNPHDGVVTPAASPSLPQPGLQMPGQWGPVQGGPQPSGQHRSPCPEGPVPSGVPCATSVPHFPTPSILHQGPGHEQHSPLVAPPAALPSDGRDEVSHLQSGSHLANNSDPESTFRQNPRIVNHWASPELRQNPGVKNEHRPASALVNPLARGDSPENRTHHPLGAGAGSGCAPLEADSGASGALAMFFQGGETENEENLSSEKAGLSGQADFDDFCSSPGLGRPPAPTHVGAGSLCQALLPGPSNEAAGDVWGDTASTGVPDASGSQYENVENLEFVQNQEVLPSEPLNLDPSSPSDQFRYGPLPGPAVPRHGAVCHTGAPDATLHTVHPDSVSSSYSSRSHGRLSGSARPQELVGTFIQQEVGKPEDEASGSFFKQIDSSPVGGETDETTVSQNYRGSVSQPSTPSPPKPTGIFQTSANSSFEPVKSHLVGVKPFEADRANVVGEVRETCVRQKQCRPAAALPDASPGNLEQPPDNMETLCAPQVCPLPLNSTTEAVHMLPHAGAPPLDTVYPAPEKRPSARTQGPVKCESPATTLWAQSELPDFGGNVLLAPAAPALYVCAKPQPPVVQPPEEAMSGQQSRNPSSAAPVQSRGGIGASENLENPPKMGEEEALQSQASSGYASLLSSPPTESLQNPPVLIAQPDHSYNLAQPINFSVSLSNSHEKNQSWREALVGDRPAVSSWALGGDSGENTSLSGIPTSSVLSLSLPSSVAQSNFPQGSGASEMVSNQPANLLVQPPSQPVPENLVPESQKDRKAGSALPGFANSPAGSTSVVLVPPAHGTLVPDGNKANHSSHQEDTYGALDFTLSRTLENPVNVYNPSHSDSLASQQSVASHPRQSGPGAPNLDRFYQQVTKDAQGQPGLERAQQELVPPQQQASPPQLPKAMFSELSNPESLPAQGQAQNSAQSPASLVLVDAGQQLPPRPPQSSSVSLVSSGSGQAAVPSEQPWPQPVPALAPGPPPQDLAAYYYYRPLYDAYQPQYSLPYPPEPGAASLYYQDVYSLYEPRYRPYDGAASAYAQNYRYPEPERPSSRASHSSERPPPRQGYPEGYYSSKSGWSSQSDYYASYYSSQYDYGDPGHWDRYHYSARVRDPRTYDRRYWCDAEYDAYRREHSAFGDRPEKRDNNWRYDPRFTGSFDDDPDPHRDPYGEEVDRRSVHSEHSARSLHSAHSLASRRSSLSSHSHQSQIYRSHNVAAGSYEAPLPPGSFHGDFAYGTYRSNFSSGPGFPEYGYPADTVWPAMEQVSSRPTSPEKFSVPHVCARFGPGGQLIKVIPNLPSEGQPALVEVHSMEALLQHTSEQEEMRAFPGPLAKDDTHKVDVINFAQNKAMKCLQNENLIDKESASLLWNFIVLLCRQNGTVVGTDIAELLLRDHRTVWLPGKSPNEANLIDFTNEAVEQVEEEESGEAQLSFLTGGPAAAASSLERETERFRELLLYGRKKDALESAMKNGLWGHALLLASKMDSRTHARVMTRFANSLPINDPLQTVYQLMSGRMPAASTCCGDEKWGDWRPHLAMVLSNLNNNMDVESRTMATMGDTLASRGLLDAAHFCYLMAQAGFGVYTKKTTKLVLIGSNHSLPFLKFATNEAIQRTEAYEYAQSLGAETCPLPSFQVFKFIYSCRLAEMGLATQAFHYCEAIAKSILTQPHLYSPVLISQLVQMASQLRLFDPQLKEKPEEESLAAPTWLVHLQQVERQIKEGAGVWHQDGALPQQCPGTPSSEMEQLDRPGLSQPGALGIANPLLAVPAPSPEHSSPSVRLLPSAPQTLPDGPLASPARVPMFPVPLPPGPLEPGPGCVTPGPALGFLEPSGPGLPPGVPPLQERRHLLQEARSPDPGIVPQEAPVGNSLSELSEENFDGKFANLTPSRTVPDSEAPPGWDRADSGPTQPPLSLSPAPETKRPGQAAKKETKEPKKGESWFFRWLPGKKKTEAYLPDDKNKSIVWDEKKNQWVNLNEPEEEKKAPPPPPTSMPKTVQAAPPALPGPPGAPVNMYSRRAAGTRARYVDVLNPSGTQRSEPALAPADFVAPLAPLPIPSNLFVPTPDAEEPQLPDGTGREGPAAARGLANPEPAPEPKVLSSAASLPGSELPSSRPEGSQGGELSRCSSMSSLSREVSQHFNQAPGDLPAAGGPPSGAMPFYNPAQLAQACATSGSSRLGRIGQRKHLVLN

With SEC16A isoform 5 (UniProt O15027), the log2 fold change with lapatinib was -0.019; in the assay with pictilisib it was -0.044; with crizotinib, 0.018; in assay [1], -0.039; in the assay with duvelisib it was -0.013; with gandotinib, -0.014. Further, the log2 fold change with tozasertib is -0.001; in the assay with doramapimod, -0.002; in the assay with bafetinib it was 0.031; in [2], 0.029; with nilotinib, -0.119; in assay [3] it was 0.008. Further, the log2 fold change is -0.007 with dasatinib; 0.006 in [4]; -0.002 in assay [5]; -0.054 in the assay with quisinostat; -0.036 with tipifarnib; 0.032 in [6]. The log2 fold change is 0.004 in assay [7] and -0.011 in assay [8].
As to RNF181 (UniProt Q9P0P0), the log2 fold change with lapatinib was 0.079; with pictilisib it was -0.069; with crizotinib, 0.049; in [1], 0.057; with duvelisib, 0.028; with gandotinib, -0.042. Moreover, the log2 fold change with tozasertib is 0.054; in the assay with doramapimod, 0.057; with bafetinib, -0.03; in assay [2], 0.01; with nilotinib, 0.023; in [3], 0.027. For the same target, the log2 fold change is 0.013 with dasatinib; 0.007 in [4]; -0.004 in assay [5]; -0.027 in the assay with quisinostat; -0.03 with tipifarnib; 0.006 in [6]. The log2 fold change was -0.01 in [7] and -0.023 in [8].
For RPS6KB1 (UniProt P23443), the log2 fold change is 0.009 in the assay with lapatinib; 0.075 with pictilisib; 0.16 with crizotinib; -0.104 in [1]; 0.001 with duvelisib; 0.051 with gandotinib. The log2 fold change with tozasertib is 0.022; in the assay with doramapimod it was -0.05; with bafetinib, 0.006; in assay [2] it was 0.177; in the assay with nilotinib it was -0.034; in assay [3] it was 0.077. Besides, the log2 fold change with dasatinib was -0.003; in assay [4], 0.001; in [5], 0.003; with quisinostat, -0.049; with tipifarnib, -0.008; in [6], 0.035. For the same target, the log2 fold change in [7] was -0.014; in [8] it was 0.405 (active).
Take RECQL5 (UniProt O94762): the log2 fold change was 0.277 with lapatinib; 0.06 with pictilisib; 0.049 with crizotinib; 0.084 in [1]; 0.029 with duvelisib; -0.15 with gandotinib. Also, the log2 fold change with tozasertib is 0.031; in the assay with doramapimod, -0.008; with bafetinib it was -0.062; in [2] it was -0.09; with nilotinib, -0.026; in assay [3], 0.057. Further, the log2 fold change with dasatinib is 0.023; in assay [4] it was 0.011; in assay [5], -0.04; in the assay with quisinostat, -0.013; in the assay with tipifarnib, -0.064; in assay [6] it was 0.034. For the same target, the log2 fold change in assay [7] is 0.343; in [8], 0.049.
With RPLP0P6 (UniProt Q8NHW5), the log2 fold change was 0.003 with lapatinib; 0.033 in the assay with pictilisib; -0.013 in the assay with crizotinib; 0.014 in assay [1]; 0.016 with duvelisib; -0.013 with gandotinib. Moreover, the log2 fold change in the assay with tozasertib is -0.005; with doramapimod it was 0.001; in the assay with bafetinib, 0.274 (active); in assay [2], 0.034; in the assay with nilotinib it was 0.01; in assay [3] it was -0.027. Besides, the log2 fold change in the assay with dasatinib is 0.018; in assay [4], 0.001; in [5], 0.026; with quisinostat, -0.049; in the assay with tipifarnib it was -0.02; in assay [6] it was 0.002. For the same target, the log2 fold change is 0.005 in [7] and -0.016 in assay [8].
With RFC4 (UniProt P35249), the log2 fold change is -0.01 with lapatinib; -0.004 with pictilisib; -0.027 in the assay with crizotinib; -0.065 in assay [1]; 0.01 with duvelisib; -0.028 with gandotinib. Also, the log2 fold change was -0.027 in the assay with tozasertib; 0.035 in the assay with doramapimod; -0.018 with bafetinib; 0.041 in [2]; 0.001 with nilotinib; -0.029 in assay [3]. For the same target, the log2 fold change is -0.068 with dasatinib; -0.002 in assay [4]; 0.047 in [5]; -0.016 with quisinostat; -0.004 with tipifarnib; 0.03 in assay [6]. Also, the log2 fold change in assay [7] is 0.015; in assay [8], -0.011.
Take RFC3 (UniProt P40938): the log2 fold change with lapatinib was -0.045; with pictilisib, -0.009; with crizotinib, -0.043; in assay [1] it was -0.072; with duvelisib, 0.037; with gandotinib, -0.039. Moreover, the log2 fold change with tozasertib is 0.027; with doramapimod, 0.016; with bafetinib it was -0.051; in assay [2], 0.1; with nilotinib, 0; in [3], -0.05. The log2 fold change in the assay with dasatinib is -0.036; in assay [4], 0.034; in assay [5], 0.021; with quisinostat it was -0.081; in the assay with tipifarnib, 0.002; in [6] it was 0.094. Also, the log2 fold change was 0.01 in [7] and -0.006 in assay [8].
